Screens: PubChem, several laboratories
A selection: hits, their analogues and other compounds. The true share with any hit is near 7.2%.
Bfl-1 A1 inh – inhibitors of the anti-apoptotic protein A1, read as caspase activation; AID 2462; actives 0.066% (n = 330,000); MEF A1-2A-BIM cells, Caspase-Glo 3/7 luminescence, 3 h; percent of clofoctol response, vehicle zero; caspase activation, % (concentration not given with the values);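 active means over half of replicate activation scores above 10%, or exactly half above 10 with the replicate mean above 10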
ALR inh – inhibitors of human sulfhydryl oxidase ALR; inhibition, % (concentration not given with the values); P55789; actives 3.8% (n = 290,000); purified ALR, DTT oxidation, H2O2 HRP-luminol luminescence;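 active means mean replicate inhibition above about 79%, with every replicate also reaching it, limit read from the data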
AHR act – activates the human aryl hydrocarbon receptor; AID 2796; activation, % at 5 µM; actives 2.5% (n = 320,000); AHR-responsive luciferase reporter cells, luminescence; in the data active means activation above about 47%;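 further: 0% = vehicle wells and 100% = reference agonist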
Target sequence (P35869 whole entry, looked up): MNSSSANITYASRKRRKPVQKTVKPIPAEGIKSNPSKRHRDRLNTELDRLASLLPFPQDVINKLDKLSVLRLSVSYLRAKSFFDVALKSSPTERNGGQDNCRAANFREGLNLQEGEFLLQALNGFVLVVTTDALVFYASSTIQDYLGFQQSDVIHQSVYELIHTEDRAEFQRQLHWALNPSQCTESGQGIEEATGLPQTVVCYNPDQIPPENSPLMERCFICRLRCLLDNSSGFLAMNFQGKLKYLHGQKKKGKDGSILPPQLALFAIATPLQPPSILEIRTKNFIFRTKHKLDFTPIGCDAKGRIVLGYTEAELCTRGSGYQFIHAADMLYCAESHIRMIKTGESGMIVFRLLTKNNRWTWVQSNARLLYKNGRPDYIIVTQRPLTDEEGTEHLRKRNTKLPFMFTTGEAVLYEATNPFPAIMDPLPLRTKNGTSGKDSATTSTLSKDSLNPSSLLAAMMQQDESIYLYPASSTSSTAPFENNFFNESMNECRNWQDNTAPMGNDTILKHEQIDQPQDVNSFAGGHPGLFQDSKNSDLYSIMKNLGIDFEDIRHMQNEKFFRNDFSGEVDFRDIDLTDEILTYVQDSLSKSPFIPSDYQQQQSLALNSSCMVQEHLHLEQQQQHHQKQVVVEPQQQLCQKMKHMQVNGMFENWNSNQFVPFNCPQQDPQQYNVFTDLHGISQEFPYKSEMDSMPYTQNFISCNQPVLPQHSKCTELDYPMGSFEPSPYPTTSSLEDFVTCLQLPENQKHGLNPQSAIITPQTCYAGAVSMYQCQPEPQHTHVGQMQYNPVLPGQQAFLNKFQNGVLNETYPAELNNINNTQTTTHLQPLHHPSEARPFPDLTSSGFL
Efflux pump mplx – antifungal efflux pump inhibition, Nile Red retention. S. cerevisiae Candida pump triplex. inhibition, % at 10 µM. actives 0.44% (n = 330,000);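 active means plate passing quality check with inhibition over a set limit, or well fluorescence over plate mean plus 4 SD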;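 further: Nile Red retained in pooled yeast measured as flow cytometry median fluorescence; 0% = buffer negative control and 100% = Enniatin B positive control; higher means more Nile Red kept so more efflux inhibition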
VLA-4 inh – inhibition in a human VLA-4 binding assay; actives 0.2% (n = 330,000); inhibition, % (about 7 µM as worked out from the volumes in the protocol); P13612; VLA-4 expressing cells, ligand binding flow cytometry; in the data active means inhibition above about 50%
SUMO Mot1 rescue – blocks SUMOylation pathway, rescuing yeast Mot1-301 growth | S. cerevisiae Mot1-301 growth rescue, ATP luminescence, 38.5C; percent above DMSO median, 100 means doubled | growth rescue, % at 18.8 µM | actives 1% (n = 320,000);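 active means every valid replicate shows activation above 250% relative to neutral control wells; inactive means the rest, any valid replicate at or below 250%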;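 further: OY570 slx delta 5 strain wells were the positive control but not used for scaling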
Active calls of the source: *; / = not tested or not shown.

SMILES	Bfl-1 A1 inh	ALR inh	AHR act	Efflux pump mplx	VLA-4 inh	SUMO Mot1 rescue
COC(=O)c1c(-c2ccccc2)csc1NC(=O)c1c(-c2ccccc2)noc1C	1.3	/	-1.1	-0.2	-4.1	0.8
COCCn1c(SCC(=O)N2CCCC2)nnc1-c1ccco1	0.0	-1.3	0.5	0.2	-0.7	-0.2
Cc1ccn2c(-c3n[nH]c(=S)n3C)c(C)nc2c1	-0.3	95.2*	10.2	0.2	5.0	38.9
CCOc1ccccc1NC(=O)c1ccc2ccccc2c1	0.9	-7.6	66.7*	0.2	1.3	-7.1
CCN(CC)CCCN(Cc1cc2cc3c(cc2[nH]c1=O)OCO3)C(=S)Nc1ccccc1	0.2	-12.9	48.7*	-0.5	-3.4	2.1
Cn1c(=O)c2c(nc(Oc3cccc(Br)c3)n2C)n(C)c1=O	0.3	-13.0	47.9*	-0.1	14.9	1.9
CC1(C)CC(=O)C2=C(C1)N(Cc1ccco1)C(=O)C2(NC(=O)c1ccc(Cl)cc1Cl)C(F)(F)F (stereo not drawn)	-0.2	98.0*	-0.9	0.1	10.0	21.3
Cc1ccc(CNC(=O)c2ccc3c(c2)NC(=O)CS3)cc1	0.7	-1.2	9.7	0.0	17.7	-6.2
COc1ccc(-n2c(SCC(=O)Nc3ccccc3)nc(O)cc2=O)cc1	0.6	87.7*	-0.8	0.0	2.9	-17.2
Cc1ccsc1-c1ccnc(-n2cccc2)n1	0.5	5.8	67.0*	-0.1	8.2	-1.1
COc1ccc(N(C)C(=S)Nc2ccc3nc(C)c(C)nc3c2)cc1	0.1	98.2*	24.0	0.2	7.5	7.2
N#C/C(=N\Nc1ccccc1)C(=N)N1CCCCC1	-1.4	99.4*	29.4	0.1	3.3	-11.7
COc1ccc(Cl)cc1-c1nc(SCC(=O)NC2CC2)n[nH]1	0.7	-1.7	24.2	0.6	6.3	19.6
CCN(C(=O)CN1CCCCC1C)c1c(N)n(Cc2ccccc2)c(=O)[nH]c1=O (stereo not drawn)	-0.8	3.6	-1.4	-0.2	-0.8	-7.1
C/C(=N/OC(=O)C1CC1)c1cc(-c2ccc(Cl)cc2)no1	0.4	-3.4	0.2	-0.1	1.8	/
COc1ccc2ccccc2c1/C=N/N1C(=O)CSC1=S	0.4	/	26.3	0.1	-5.5	-15.0
COC(=O)c1c(C)[nH]c(O)c1C=Nc1ccc(C(C)C)cc1	0.5	7.3	90.4*	-0.1	-16.6	6.6
CCN(CC)S(=O)(=O)c1ccc(N2CCOCC2)c(NC(=O)c2cc(Cl)c3c(c2)OCO3)c1	0.2	-3.6	-0.1	-0.4	17.4	8.9
COc1ccc(S(=O)(=O)N(C)C)cc1NCC(=O)Nc1cccc(C#N)c1	-1.0	-0.5	5.0	0.1	-0.4	8.2
Cc1ccc(OCC(=O)N/N=C\c2c(C)n(C)c3ccccc23)c([N+](=O)[O-])c1	-0.8	-34.9	60.5*	0.2	-3.7	141.3
Cc1ccc(C(=O)Nc2ccccc2C(=O)O)cc1S(=O)(=O)Nc1ccc(Br)cc1	-1.3	98.3*	6.1	-0.1	2.9	-22.1
Cc1cc(SCNC(=O)c2ccccc2)nc(C(C)C)n1	0.2	98.5*	0.7	0.1	12.3	22.8
CC(Sc1nncn1C)C(=O)Nc1ccc(N2CCCCC2)cc1 (stereo not drawn)	-0.4	92.2*	0.0	0.2	-3.4	-15.3
COc1cccc(CN(C)C(=O)CCNC(=O)c2ccc(Br)cc2)c1	0.9	-3.8	5.0	1.2	-7.8	14.0
O=C(CN1CCN(c2ccc(O)cc2)CC1)NC(=O)NCc1ccco1	-0.4	98.5*	0.6	0.1	3.1	/
SMILES	Bfl-1 A1 inh	ALR inh	AHR act	Efflux pump mplx	VLA-4 inh	SUMO Mot1 rescue
CC(C)Cn1c(N)c(C(=O)COC(=O)Cc2cccc(C(F)(F)F)c2)c(=O)n(C)c1=O	0.7	-3.8	0.1	0.0	1.0	-17.1
O=C(Nc1ccc(NC(=O)c2cccc([N+](=O)[O-])c2)cc1)c1cccc([N+](=O)[O-])c1	-0.9	-20.3	21.5	0.0	-3.5	0.3
COc1ccc([C@H]2CC(=O)c3c(O)cc(O)cc3O2)cc1O	-0.5	30.6	0.7	0.0	-3.8	-4.7
COc1cccc(CNc2ccc3[nH]c(=O)[nH]c3c2)c1OCc1ccccc1F	-0.1	99.2*	8.5	-0.2	10.7	-6.8
Cc1ccc(C(=O)CSc2nnc(-c3ccco3)n2C)cc1	0.8	19.1	-1.0	0.0	11.8	0.3
COc1ccc(OCC(=O)Nc2ccc(S(=O)(=O)N3CCCC3)cc2)cc1	0.2	-7.9	1.4	0.0	15.6	14.1
CC(C(=O)N1CCc2ccccc21)N1CCN(S(=O)(=O)c2cccs2)CC1 (stereo not drawn)	1.6	/	3.0	-0.2	-9.9	6.7
O=C(NC(Cc1ccccc1)C(=O)O)/C(=C\c1ccc([N+](=O)[O-])cc1)NC(=O)c1ccco1 (stereo not drawn)	1.1	-2.7	-0.8	0.1	6.3	112.8
Cc1ccc(NC(=O)c2ccc3c(SCC(=O)O)c4c(nc3c2)CCCC4)c(Br)c1	0.0	90.2*	0.5	0.0	2.9	-16.8
COc1ccc(CCNC(=O)CNC(=O)c2ccccc2Br)cc1OC	0.7	-2.2	-0.5	-0.1	12.3	21.9
Brc1ccc(-c2cn3ccccc3n2)cc1	-7.1	-4.4	29.9	0.0	2.8	1.1
NS(=O)(=O)c1ccc(NC(=O)COc2ccc(S(=O)(=O)N3CCCC3)cc2)cc1	0.0	/	-1.9	0.0	2.2	342.5*
Cn1c(-c2sccc2OCc2ccccc2)n[nH]c1=S	0.2	96.8*	12.1	0.1	-37.0	9.1
CC(C)(C)S(=O)(=O)/C(C#N)=N/Nc1ccc(Cl)cc1	-0.9	98.8*	-0.8	-0.2	-38.8	8.6
CCN(CC)C(=O)Cn1cc(C(=O)C(=O)N2CCCc3ccccc32)c2ccccc21	-0.5	-10.5	70.4*	0.0	-0.4	/
Cn1c(N)c(C(=O)c2ccc(C#N)cc2)c(=O)n(C)c1=O	-0.4	-5.0	-3.9	-0.1	-7.0	-1.3
O=S1c2ccccc2Nc2ccccc21	-0.1	86.8*	13.7	-0.1	2.4	-6.6
Cc1oc2c(CN3CCCCC3C)c(O)ccc2c(=O)c1-c1ccccc1 (stereo not drawn)	0.6	-25.2	-0.7	0.1	-2.9	-8.5
O=C(CS(=O)(=O)Cc1ccccc1)NCCc1ccc(F)cc1	0.3	-0.8	-2.5	0.0	8.8	1.4
COc1ccccc1N1CCN(/N=C/c2cccc(OC)c2O)CC1	-5.6	92.8*	-4.2	0.1	9.5	15.4
COc1ccc(OCC(=O)Nc2ccc3c(c2)nc(CCN2CCN(C)CC2)n3C)cc1	0.5	-3.0	1.8	-0.3	4.4	-4.6
CC(/C=C1\SC(=S)N(CCC(=O)Nc2ccccc2O)C1=O)=C\c1ccccc1	-1.5	-3.3	2.6	-0.1	-4.5	-7.8
COc1ccccc1C1CC(c2ccccc2)=NN1S(=O)(=O)c1ccccc1 (stereo not drawn)	-0.2	-8.3	19.6	-0.1	-5.3	3.1
Cc1cc(C)c(S(=O)(=O)N2CCN(C(=O)C3COc4ccccc4O3)CC2)c(C)c1 (stereo not drawn)	-0.7	0.3	-1.1	-0.2	21.8	24.8
